Test results reported in PubChem BioAssay AID463173 (ICCB-Longwood Screening Facility, Harvard Medical School, 2010).
Hit rate of the full screen: of about 52,000 compounds, about 4,300 (8.3%) were called active. This excerpt belongs to a sample that is enriched for actives. Values without a mark were called inactive. No stated cut-off is given here; in the data, active means survival mostly below about 52% (no sharp cut-off); inactive means mostly above about 56%.

Each compound was assayed on DeltatarO mutant (assay: growth inhibition of S. aureus wild type versus tarO mutant, primary screen, teichoic acid synthesis inhibitors, RN4220, OD600 (AID 463173)). Details: OD600, 18 h, stronger effect = lower value, screened at 18.75 µg/mL (by protocol).

Compared with `Cc1ccc(Cl)cc1NC(=O)CC1Sc2ccccc2NC1=O` (stereo not given), `CCOC(=O)c1c(C)[nH]c(C)c1S(=O)(=O)N(C)CC(=O)Nc1cc(Cl)ccc1C` is higher in survival: 93% for the first, 94% for the second.

First: CC(CCc1ccccc1)NC(=O)CSc1n[nH]c(-c2ccccc2Cl)n1 (stereo not given)
Second: CC1CCN(C(=O)Cn2cc(SCC(=O)NCc3ccccc3Cl)c3ccccc32)CC1
The survival of the first is lower: 54% for the first, 64% for the second.

Going from `COc1ccc(CCNC(=O)c2cc(Sc3cccc(Cl)c3)nc3ccccc23)cc1OC` to `COc1ccc(NC(=O)c2cnc(Nc3ccc(C)c(Cl)c3)c3ccccc23)cc1OC`, the survival falls from 89% to 51%.

Going from `CCc1c(C)sc2c1CCN(C(=O)Nc1cc(Cl)c(OC)cc1OC)C2c1ccccc1` (stereo not given) to `CCc1c(C)sc2c1CCN(C(=O)Nc1cc(C)cc(C)c1)C2c1ccccc1` (stereo not given), the survival falls from 63% to 55%.

First: CCc1c(C)sc2c1CCN(C(=O)Nc1ccccc1C(=O)OC)C2c1ccc(F)cc1 (stereo not given)
Second: CCc1c(C)sc2c1CCN(C(=O)Nc1cc(C)ccc1OC)C2c1ccc(F)cc1 (stereo not given)
The survival of the first is lower: 105% for the first, 144% for the second.

First: O=C(CCCN1C(=O)c2cccnc2Oc2ccc(Cl)cc21)NCc1ccc(F)cc1
Second: O=C(CSc1ccccc1)NCc1ccc2c(c1)CCN2C(=O)c1ccc(F)cc1
The survival of the first is higher: 90% for the first, 88% for the second.

First: CCOc1ccccc1NC(=O)Cn1c(=O)n(CC(=O)NCc2ccccc2Cl)c(=O)c2sccc21
Second: CCOc1ccc(NC(=O)c2cnc(Nc3ccccc3OC)c3ccccc23)cc1
The survival of the first is higher: 154% for the first, 50% for the second.

First: CCc1ccccc1N1CC(c2nc3ccccc3n2CCCCOc2ccccc2OC)CC1=O (stereo not given)
Second: CCOc1ccccc1N1CC(c2nc3ccccc3n2CCOc2ccccc2OC)CC1=O (stereo not given)
The survival of the first is lower: 80% for the first, 95% for the second.

Going from `Cc1cccc(C)c1OCCn1c(C2CC(=O)N(c3cccc(Cl)c3)C2)nc2ccccc21` (stereo not given) to `Cc1cc(C)c(Cn2c(C3CC(=O)N(c4ccc(F)cc4)C3)nc3ccccc32)c(C)c1` (stereo not given), the survival rises from 57% to 91%.

Compared with `COc1ccccc1OCCCn1c(C2CC(=O)N(c3ccc(F)cc3)C2)nc2ccccc21` (stereo not given), `CCOc1ccccc1N1CC(c2nc3ccccc3n2Cc2c(C)cc(C)cc2C)CC1=O` (stereo not given) is higher in survival: 76% for the first, 92% for the second.

Going from `CC(=O)c1cccc(NC(=O)C(C)n2c(=O)cc(-c3ccccc3)c3c(C)nn(C)c32)c1` (stereo not given) to `CCc1nnc2c(Nc3cccc(C(C)=O)c3)nc3ccccc3n12`, the survival falls from 102% to 92%.

Going from `COc1cc(/C=C/c2nc(C#N)c(N3CCCCC3)o2)cc(OC)c1OC` to `COc1ccc(C)c2sc(NC(=O)c3ccc(S(=O)(=O)N4CCCC4)cc3)nc12`, the survival rises from 89% to 101%.

Going from `CCc1nnc2c(Nc3ccccc3Br)nc3ccccc3n12` to `Nc1nnc2c(Nc3ccccc3)nc3nonc3n12`, the survival falls from 93% to 86%.

First: COc1ccc(OCCn2c(C)nc3cc(C)c(C)cc32)cc1
Second: CCC(O)c1nc2ccccc2n1CCOc1cc(C)cc(C)c1 (stereo not given)
The survival of the first is lower: 57% for the first, 100% for the second.

First: CCOc1ccc(NCc2n[nH]c(=S)n2-c2ccc(C)cc2)cc1
Second: Clc1ccc(NCc2nc3ccccc3n2CCOc2ccccc2)cc1
The survival of the first is higher: 90% for the first, 50% for the second.

First: Cc1ccc(C)c(Cn2cc(CCC(=O)NC3CCCCC3)c3ccccc32)c1
Second: O=C(NC1CCCCC1)c1ccc(CSc2nc3cccnc3n2Cc2cccc(F)c2)cc1
The survival of the first is higher: 86% for the first, 83% for the second.

First: CC(C)(C)OC(=O)N/N=C/c1cccc(O)c1
Second: COc1ccc(NC(=O)C(Cc2c[nH]c3ccccc23)NC(=O)OC(C)(C)C)cc1 (stereo not given)
The survival of the first is higher: 79% for the first, 48% for the second.

First: CC(C)(C)c1ccc(-c2ncccc2O)cc1
Second: CC(C)c1ccccc1NC(=O)C(Cc1c[nH]c2ccccc12)NC(=O)OC(C)(C)C (stereo not given)
The survival of the first is lower: 53% for the first, 162% for the second.

Going from `CCc1c(C)c2ccc3c(c2oc1=O)CN(Cc1ccccc1)CO3` to `CCc1sc(Nc2cccc(Cl)c2)nc1-c1cc2cccc(OC)c2oc1=O`, the survival falls from 99% to 90%.

Going from `COc1ccc(NC(=O)C2CCN(S(=O)(=O)c3c(C)noc3/C=C/c3cccs3)CC2)cc1` to `Cc1ccc(Cl)c2sc(NC(=O)c3ccc(S(=O)(=O)N4CCCC4)cc3)nc12`, the survival falls from 90% to 63%.

Compared with `Cn1c(=O)c2c(c3ccccc31)OC(=O)CC2c1cccc(F)c1` (stereo not given), `COc1ccc(S(=O)(=O)c2cn(C)c3cc(N4CCOCC4)c(F)cc3c2=O)cc1` is higher in survival: 59% for the first, 96% for the second.

Compared with `COc1cccc(CN(C(=O)COc2ccc(Cl)c(C)c2)C2CCS(=O)(=O)C2)c1` (stereo not given), `COc1ccc(NC(=O)c2cnc(Nc3ccc(C)c(Cl)c3)c3ccccc23)c(OC)c1` is lower in survival: 71% for the first, 63% for the second.

`Cc1nn(CC(=O)Nc2ccccc2C(F)(F)F)c(=O)c2cccn12` and `N#Cc1ccccc1NC(=O)c1cccs1` are the same in survival: 93% for the first, 93% for the second.

First: COc1ccc(C(C(=O)Nc2ccc(C(C)C)cc2)N(C)C(=O)Cc2cccs2)cc1 (stereo not given)
Second: COC(=O)c1ccccc1NC(=O)c1cnc(Nc2ccc(OC)cc2)c2ccccc12
The survival of the first is higher: 127% for the first, 61% for the second.

Going from `Cc1ccc(S(=O)(=O)N2CCNCC2)cc1` to `Cc1cc(C)c2nc(NC(=O)c3ccc(S(=O)(=O)N4CCCC4)cc3)sc2c1`, the survival rises from 87% to 102%.

Compared with `CNC(=O)c1c(NC(=O)c2ccc(S(=O)(=O)N3CCC(C)CC3)cc2)sc2c1CCC2`, `CNC(=O)c1c(NC(=O)c2ccc(S(=O)(=O)N3CCCC(C)C3)cc2)sc2c1CCC2` (stereo not given) is lower in survival: 131% for the first, 92% for the second.

Compared with `CCOc1cccc2sc(NC(=O)c3ccc(S(=O)(=O)N4CCCCC4)cc3)nc12`, `CCOc1cccc2sc(NC(=O)c3ccc(S(=O)(=O)N4CCCc5ccccc54)cc3)nc12` is lower in survival: 94% for the first, 74% for the second.

Compared with `Cc1cc(C)c2sc(NC(=O)c3ccc(S(=O)(=O)N4CCOCC4)cc3)nc2c1`, `O=C(Nc1ccc2nc(SCC(=O)N3CCCC3)sc2c1)c1ccc(Br)cc1` is lower in survival: 101% for the first, 92% for the second.

First: CCC(Sc1nc2ccccc2c2nc(-c3ccccc3)nn12)C(=O)Nc1cccc(OC)c1 (stereo not given)
Second: COc1ccc(Nc2ncc(C(=O)Nc3cccc(OC)c3)c3ccccc23)cc1
The survival of the first is lower: 94% for the first, 106% for the second.

First: O=C(NCc1ccc(F)cc1)C(=O)Nc1ccc2nc3n(c(=O)c2c1)CCCCC3
Second: CN(c1ccc(F)cc1)S(=O)(=O)N1CCCC(C(=O)NCc2cccc(Br)c2)C1 (stereo not given)
The survival of the first is higher: 94% for the first, 72% for the second.

Compared with `Cc1cc(C)cc(NC(=O)COCc2cc(-c3ccc4c(c3)OCO4)on2)c1`, `COc1ccc(Nc2ncc(C(=O)Nc3cc(C)ccc3OC)c3ccccc23)cc1` is lower in survival: 55% for the first, 50% for the second.

First: COC(=O)C1=C(N)OC2=C(C(=O)CCC2)C1c1ccc(OC)cc1 (stereo not given)
Second: COc1cccc(N2CCN(C(=O)CCc3c(C)nc4c(c3C)c(=O)n(C)c(=O)n4C)CC2)c1
The survival of the first is higher: 102% for the first, 98% for the second.

Going from `O=c1ccn2c(n1)OC1C(O)C(CO)OC12` (stereo not given) to `O=C(Nc1ccccn1)C(=NO)C(=O)Nc1ccccn1`, the survival rises from 83% to 98%.

First: O=C(c1ccccc1)N(C(=O)c1ccccc1)c1ccccn1
Second: Cc1ccc(Nc2ncc(C(=O)N3CCN(c4ccc(F)cc4)CC3)c3ccccc23)cc1Cl
The survival of the first is lower: 71% for the first, 76% for the second.

Going from `Cc1cc2c(cc1S(=O)(=O)Nc1cccc(C#N)c1)OCC(=O)N2` to `COc1ccc(Nc2ncc(C(=O)Nc3cc(Cl)c(OC)cc3OC)c3ccccc23)cc1`, the survival falls from 93% to 72%.

With `CCc1c(C)sc2c1CCN(C(=O)Nc1ccc(F)c(Cl)c1)C2c1ccc(F)cc1` (stereo not given) the survival was 46% (active).
In the case of `CCc1c(C)sc2c1CCN(C(=O)Nc1cc(OC)c(OC)c(OC)c1)C2c1ccccc1` (stereo not given), the survival is reported as 25% (active).
In the case of `Cc1ccc(C)c(OCCn2c(C3CC(=O)N(Cc4ccc(F)cc4)C3)nc3ccccc32)c1` (stereo not given), the survival is reported as 0% (active).
With `C=CCc1ccccc1OCCn1c(C2CC(=O)N(Cc3ccc(F)cc3)C2)nc2ccccc21` (stereo not given) the survival was 0% (active).
In the case of `Cc1cccc(C)c1OCCn1c(C2CC(=O)N(Cc3ccc(F)cc3)C2)nc2ccccc21` (stereo not given), the survival is reported as 4% (active).
`Cc1ccc(OCCn2c(C3CC(=O)N(Cc4ccc(F)cc4)C3)nc3ccccc32)c(C)c1` (stereo not given) was tested, and the survival was 3% (active).
In the case of `CCOc1ccc(Nc2nc3ccccc3n3c(CC)nnc23)cc1`, the survival is reported as 36% (active).
In the case of `COc1ccc(NCc2nc3ccccc3n2CCOc2ccc(C)cc2)cc1`, the survival is reported as 17% (active).
In the case of `Cc1ccc(OCCn2c(CNc3cccc(C)c3)nc3ccccc32)cc1`, the survival is reported as -3% (active).
In the case of `CCOc1ccc(NCc2nc3ccccc3n2CCOc2ccc(C)cc2)cc1`, the survival is reported as 1% (active).
In the case of `Cc1ccc(NCc2nc3ccccc3n2CCOc2ccccc2)cc1`, the survival is reported as 3% (active).
With `CCOc1cccc2sc(NC(=O)c3ccc(S(=O)(=O)N4CCCCC4C)cc3)nc12` (stereo not given) the survival was 37% (active).
With `Cc1ccc(C)c2sc(NC(=O)c3ccc(S(=O)(=O)N4CCCC4)cc3)nc12` the survival was 25% (active).
In the case of `Cc1cc(C)c2sc(NC(=O)c3ccc(S(=O)(=O)N4CCCC4)cc3)nc2c1`, the survival is reported as 37% (active).
`CNC(=O)c1c(NC(=O)c2ccc(S(=O)(=O)N3CCCCC3)cc2)sc2c1CCC2` was tested, and the survival was 0% (active).
In the case of `Cc1ccc(NC(=O)C(Cc2c[nH]c3ccccc23)NC(=O)OC(C)(C)C)c(C)c1` (stereo not given), the survival is reported as 27% (active).
In the case of `Cc1ccc(Nc2ncc(C(=O)Nc3ccc(F)cc3F)c3ccccc23)cc1Cl`, the survival is reported as 37% (active).
With `COc1ccccc1Nc1ncc(C(=O)Nc2ccc(OC)c(OC)c2)c2ccccc12` the survival was 43% (active).
In the case of `COc1ccc(OC)c(NC(=O)c2cnc(Nc3ccc(C)c(Cl)c3)c3ccccc23)c1`, the survival is reported as 44% (active).
For `COc1ccc(Nc2ncc(C(=O)Nc3ccc(F)cc3F)c3ccccc23)cc1`, the survival was 35% (active).
